Laboratory results: PubChem BioAssay (Tox21)
Where “and” joins values, the source holds several entries; their conditions need not be identical. Equal values may be shown once. Results filed as inconclusive are left out. Some compounds were tested as several samples or in several runs, with calls that do not always agree. Calls of active or inactive are those of the source. The call rests on the fitted dose curve; in most records, active means well fitted curve in the direction sought with a large enough effect in the repeat runs; inconclusive means weak or mixed curves; inactive means no such curve, though single readings can be large; an effect the other way counts as inactive or inconclusive.

Assay: qHTS RealTime-Glo MT Cell Viability Assay in HepG2 cells - 0 hour (AID 1224889); further: nearly all actives have a fitted effect of over 50% in size
Conditions: RealTime-Glo luminescence; series mostly up to 76.8 µM; activity change, negative = cytotoxicity: at the top concentration
Procedure, shortened: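 HepG2 suspension premixed with RealTime-Glo reagents is plated at 600 cells per well and left 5 h at 37 C/5% CO2. Compounds in DMSO then go in, and bioluminescence reflecting viable cell number is recorded over 40 h.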
On the % scale 0 is the no-effect control and ±100 the full control effect; potency means the concentration at half of the fitted maximal effect.

| Structure (SMILES) | activity change, negative = cytotoxicity | Potency |
| --- | --- | --- |
| O=c1[nH]c(Cl)c(Cl)cc1Cl | 5.01% (inactive) |  |
| CCCCCCCCCCCCCCn1cc[n+](C)c1 |  | inactive |
| CSC(=O)c1c(C(F)F)nc(C(F)(F)F)c(C(=O)SC)c1CC(C)C | -7.19% (inactive) |  |
| Cc1ccc(C)c2ccccc12 | -17% (inactive) |  |
| O=C(NC(=O)c1ccccc1Cl)Nc1ccc(OC(F)(F)F)cc1 | 1.53% (inactive) |  |
| Oc1cccc(Cl)c1Cl | 14.5% (inactive) |  |
| O=C(N[C@H]1N=C(c2ccccc2F)c2cccc3c2N(CC3)C1=O)c1cc2ccccc2[nH]1 | -11.3% [at 35.3 µM] (inactive) |  |
| CNC(C)(C)Cc1ccccc1 | 0.131% [at 35.3 µM] (inactive) |  |
| O=[N+]([O-])[O-].[Tl+] | 6.83% (inactive) |  |
| C[C@@H]1CC2=CC(=O)CC[C@@H]2[C@H]2CC[C@@]3(C)[C@@H](CC[C@]3(C)O)[C@@H]21 | -7.33% [at 35.3 µM] (inactive) |  |
| Brc1ccc(Oc2ccc(Br)cc2Br)c(Br)c1 | -5.52% (inactive) |  |
| COP(=S)(OC)Oc1nc(Cl)c(Cl)cc1Cl | -13.6% (inactive) |  |
| [O-][Cl+3]([O-])([O-])O | -4.28% (inactive) |  |
| CC(C)[C@@H](Nc1ccc(C(F)(F)F)cc1Cl)C(=O)OC(C#N)c1cccc(Oc2ccccc2)c1 (stereo partly specified) | 0.97% (inactive) |  |
| CSSC | 1.2% (inactive) |  |
| CSC1=N[C@@](C)(c2ccccc2)C(=O)N1Nc1ccccc1 | 9.21% (inactive) |  |
| N#CCCl | -5.57% (inactive) |  |
| CCCC[N+]1(C)CCCC1 (tested in a mixture with another compound) | -15.9% (inactive) |  |
| Cc1ccc([N+](=O)[O-])[c]2c1[O][Hg]2 | -16.7% [at 35.3 µM] (inactive) |  |
| COP(=S)(OC)Oc1ccc([N+](=O)[O-])c(C)c1 | -21.2% (inactive) |  |
| CC#C[C@]1(O)CC[C@H]2[C@@H]3C[C@H](C)C4=CC(=O)CC[C@]4(C)[C@H]3CC[C@@]21C |  | 2.68 µM (active) |
| CC1CCCC1 | -0.41% (inactive) |  |
| CCCCn1cc[n+](C)c1.[Cl][Fe-]([Cl])([Cl])[Cl] | 10.1% (inactive) |  |
| Nc1nc(N)c(N)c(N)n1 | -1.05% (inactive) |  |
| CCC(C)Nc1c([N+](=O)[O-])cc(C(C)(C)C)cc1[N+](=O)[O-] (stereo unspecified) | 5.53% (inactive) |  |
| O=C(NC(=O)c1c(F)cccc1F)Nc1ccc(Oc2ccc(C(F)(F)F)cc2Cl)cc1F | 2.58% (inactive) |  |
| O=S(=O)(NS(=O)(=O)C(F)(F)F)C(F)(F)F | -0.606% (inactive) |  |

Assay: A CellTox Green Cytotoxicity Assay to monitor cytotoxicity in HepG2 cells - 8 hour (AID 1224890); further: nearly all actives have a fitted effect of over 45% in size
Conditions: CellTox Green fluorescence; series mostly up to 76.8 µM; cytotoxicity increase: at the top concentration
Procedure, shortened: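 HepG2 cells were seeded together with the CellTox Green dye at 600 cells/well, left 5 h at 37 C/5% CO2, then given compounds in DMSO. Fluorescence from dye bound to dead-cell DNA was read repeatedly over 40 h of treatment at 37 C.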

| Structure (SMILES) | cytotoxicity increase | Potency |
| --- | --- | --- |
| Nc1cc(Cl)ccc1Cl | -1.47% (inactive) |  |
| O=c1[nH]c(Cl)c(Cl)cc1Cl | 1.9% (inactive) |  |
| CCCCCCCCCCCCCCn1cc[n+](C)c1 |  | 39 µM (active) and 48.5 µM (active) and inactive |
| CSC(=O)c1c(C(F)F)nc(C(F)(F)F)c(C(=O)SC)c1CC(C)C | 3.38% (inactive) |  |
| Cc1ccc(C)c2ccccc12 | -3.32% (inactive) |  |
| CC(Cc1ccccc1)N(C)Cc1ccco1 (stereo unspecified) | 3.21% [at 35.3 µM] (inactive) |  |
| O=C(CCCCl)c1ccc(F)cc1 | 9.65% [at 35.3 µM] (inactive) |  |
| O=C(NC(=O)c1ccccc1Cl)Nc1ccc(OC(F)(F)F)cc1 | -7.3% (inactive) |  |
| Oc1cccc(Cl)c1Cl | -6.83% (inactive) |  |
| CCCCC/C=C\C/C=C\C/C=C\C/C=C\CCCC(=O)NCC(=O)O | -2.07% [at 35.3 µM] (inactive) |  |
| O=C(N[C@H]1N=C(c2ccccc2F)c2cccc3c2N(CC3)C1=O)c1cc2ccccc2[nH]1 | 21.1% [at 35.3 µM] (inactive) |  |
| CNC(C)(C)Cc1ccccc1 | -0.266% [at 35.3 µM] (inactive) |  |
| O=[N+]([O-])[O-].[Tl+] | -0.117% (inactive) |  |
| ClC(Cl)C(Cl)(Cl)Cl | 2.54% (inactive) |  |
| C[C@@H]1CC2=CC(=O)CC[C@@H]2[C@H]2CC[C@@]3(C)[C@@H](CC[C@]3(C)O)[C@@H]21 | -2.49% [at 35.3 µM] (inactive) |  |
| Brc1ccc(Oc2ccc(Br)cc2Br)c(Br)c1 | -18% (inactive) |  |
| CC(=O)[O-].CC(=O)[O-].CC(=O)[O-].[Sb+3] | -8.87% [at 2.72 µM] (inactive) |  |
| COP(=S)(OC)Oc1nc(Cl)c(Cl)cc1Cl | -14% (inactive) |  |
| CC(C)Br | 0.996% (inactive) |  |
| [O-][Cl+3]([O-])([O-])O | -6.53% (inactive) |  |

| Structure (SMILES) | cytotoxicity increase | Potency |
| --- | --- | --- |
| CC(C)[C@@H](Nc1ccc(C(F)(F)F)cc1Cl)C(=O)OC(C#N)c1cccc(Oc2ccccc2)c1 (stereo partly specified) | -5.32% (inactive) |  |
| CSSC | -11.4% (inactive) |  |
| CSC1=N[C@@](C)(c2ccccc2)C(=O)N1Nc1ccccc1 | 0.98% (inactive) |  |
| N#CCCl | -0.0494% (inactive) |  |
| CCCC[N+]1(C)CCCC1 (tested in a mixture with another compound) | -1.7% (inactive) |  |
| Cc1ccc([N+](=O)[O-])[c]2c1[O][Hg]2 |  | 3.79 µM (active) |
| COC(=O)/C=C(\C)OP(=O)(OC)OC | 3.91% (inactive) |  |
| COP(=S)(OC)Oc1ccc([N+](=O)[O-])c(C)c1 | 0.109% (inactive) |  |
| CCC[CH2][Sn]([CH2]CCC)([O]C(C)=O)[O]C(C)=O | -0.719% (inactive) |  |
| CC#C[C@]1(O)CC[C@H]2[C@@H]3C[C@H](C)C4=CC(=O)CC[C@]4(C)[C@H]3CC[C@@]21C | -1.89% [at 35.3 µM] (inactive) |  |
| CC1CCCC1 | -8.66% (inactive) |  |
| CCCCn1cc[n+](C)c1.[Cl][Fe-]([Cl])([Cl])[Cl] | -8.67% (inactive) |  |
| Nc1nc(N)c(N)c(N)n1 |  | 49.2 µM (active) |
| CCC(C)Nc1c([N+](=O)[O-])cc(C(C)(C)C)cc1[N+](=O)[O-] (stereo unspecified) | 8.62% (inactive) |  |
| O=C(NC(=O)c1c(F)cccc1F)Nc1ccc(Oc2ccc(C(F)(F)F)cc2Cl)cc1F | 2.89% (inactive) |  |
| CCCCC(CC)COC(=O)OOC(C)(C)C (stereo unspecified) | -6.3% (inactive) |  |
| CC1CN1 (stereo unspecified) | -5.14% (inactive) |  |
| O=S(=O)(NS(=O)(=O)C(F)(F)F)C(F)(F)F | 8.4% (inactive) |  |
| O.O.O.O.O.O.O.O=S(=O)([O-])[O-].[Co+2] | -9.51% (inactive) |  |
